Bioassay records (PubChem BioAssay)
DRD3 antagonist: D3 dopamine receptor (human) antagonism; D3R cells, DiscoveRx beta-arrestin luminescence, antagonist mode; active compounds read low; max response, negative = inhibition, %; 360,000 compounds, 2.5% hits; AID 652054; in the data active = max response below about -50%; inconclusive = no clear call, values can overlap the other calls
Target sequence (P35462 whole entry, looked up): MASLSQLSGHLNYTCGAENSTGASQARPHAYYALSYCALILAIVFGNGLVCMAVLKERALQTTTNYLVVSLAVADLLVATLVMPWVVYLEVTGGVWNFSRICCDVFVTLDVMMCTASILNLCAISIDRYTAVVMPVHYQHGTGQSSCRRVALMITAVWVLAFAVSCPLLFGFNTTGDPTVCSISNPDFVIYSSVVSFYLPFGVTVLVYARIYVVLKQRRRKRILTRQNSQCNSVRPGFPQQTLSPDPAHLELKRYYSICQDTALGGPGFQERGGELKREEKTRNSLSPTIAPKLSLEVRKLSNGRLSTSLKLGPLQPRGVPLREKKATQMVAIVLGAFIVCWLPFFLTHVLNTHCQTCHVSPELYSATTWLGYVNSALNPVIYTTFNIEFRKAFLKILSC
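Cells expressing the human receptor were seeded at 1500 cells/well, incubated overnight at 37 degrees C in 5% CO2, then exposed to library compounds with dopamine controls for 90 minutes at 37 degrees C before luminescent detection.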
ATXN2 expr inh: inhibitors of ATXN2 expression. HEK-293 ATXN2-luciferase reporter, luminescence, 24 h. Potency, µM (titrated, usually from 57 µM), hits mostly inhibitors. 360,000 compounds, 0.72% hits. AID 1745845; note: nearly all actives have a fitted effect of over 55% in size
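qHTS (up to 57 uM final) was run with 24 h compound exposure of reporter cells at 37 °C. Each well was multiplexed: SteadyGlo luminescence measured ATXN2-luciferase expression after a fluorogenic Gly-Phe-AFC viability readout (25 uM final).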
HepG2 viability: HepG2 cytotoxicity, counter-screen for TGF-b inhibitors; HepG2 CAGA-GFP viability, ATP luminescence, 18 h; Potency, µM (titrated, usually from 46.1 µM), usual class: cytotoxic; 410,000 compounds, 0.76% hits
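CellTiter-Glo luminescence gave cytotoxicity after 18 hours at 37 degrees C. The cells were HepG2 CAGA-GFP in 1% FBS DMEM, stimulated with 500 pg/mL TGF-beta after compound addition. %Activity was normalised to no-cell wells (complete cell-killing) and DMSO (no toxicity), and curves were fitted and classified.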
TGFb SMAD3 inh: TGF-b pathway inhibition; Potency, µM (top dose mostly 46.1 µM), actives largely listed as inhibitors; 410,000 compounds, 1.2% hits; HepG2 CAGA-GFP TGF-b/SMAD3 reporter, GFP fluorescence, 18 h; TGF-beta stimulated, 500 pg/mL final; AID 588855; note: nearly all actives have a fitted effect of over 65% in size
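First, reporter cells (HEPG2 CAGA-GFP) rested 2 h at 37 degrees C. Next, compounds were pinned in and TGF-beta added to 500 pg/mL final. After 18 h, GFP was imaged per cell and summed per well.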
ATXN viability: reduces viability in counter-screen for ATXN expression inhibitors | AID 651635 | 400,000 compounds, 0.49% hits | Potency, µM (highest dose often 56.7 µM), hits mostly cytotoxic | S2 cells (HEK-293 line with an ATXN2-luciferase reporter) viability, CellTiter-Fluor protease fluorescence, 24 h; note: nearly all actives have a fitted effect of over 40% in size
DRD3 agonist: agonists of human D3 dopamine receptor | P35462 | D3R DiscoveRx beta-arrestin cells, luminescence, 90 min | max activation, % | 410,000 compounds, 0.58% hits | AID 652048; in the data active = max activation above about 30%
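Agonist mode: compounds and dopamine controls were applied to plated cells for 90 min at 37 degrees C after an overnight attachment at 1500 cells/well. Luminescent read-out followed 30 - 60 minutes at room temperature with DiscoveRx detection reagent.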
Hits are given with their value; 0 = inactive; ? = inconclusive; - = no result given; [ ] = another dose, or the depositor's remark. Compounds with a hit are over-represented: about 4.8% of the library has one in this group of screens. Unless noted, calls come from the whole dose curve; as a rule, active = well fitted curve in the direction sought with a large enough effect; inconclusive = small, poorly fitted or top-dose-only effect, or another doubt; inactive = no such curve, though single readings can be large; an effect the other way counts as inactive or inconclusive.

SMILES	DRD3 antagonist	ATXN2 expr inh	HepG2 viability	TGFb SMAD3 inh	ATXN viability	DRD3 agonist
CCCCCC1CCNCC1	-	-	0	?	-	-
O=S(=O)(Nc1ccc(Cl)cc1NS(=O)(=O)c1ccccc1)c1ccccc1	0	0	0	?	0	0
COc1cc(CN2CCOc3ccc(CN4CCC(O)(c5cccnc5)CC4)cc3C2)ccc1F	-	-	-	-	0	-
O=C(Nc1ccc(CN2CCCCC2)cc1)c1c(F)c(F)c(F)c(F)c1F	0	0	0	0	0	0
Cc1cccc(-n2c(C)nnc2SCC(=O)NC(C)c2ccco2)c1 (stereo unspecified)	-	-	0	0	-	-
CCN1CCN(Cc2ccccc2NC(=O)Nc2ccc(C)cc2)CC1	0	0	0	0	0	0
Cc1cc(C)cc(NC(=O)Cn2c(=O)n(C(C)C)c(=O)c3oc4ccccc4c32)c1	-	-	0	0	-	0
CN(C/C=C/c1ccccc1)Cc1cccc2ccccc12	-100	0	0	0	0	0
COCCN(C(=O)COC(=O)/C=C/c1ccc(OC)c(OC)c1)c1c(N)n(Cc2ccccc2)c(=O)[nH]c1=O	-69	0	0	0	0	0
Cc1cnc(-n2ncc(C(=O)N(C)C3CCOC3)c2C)nc1-c1ccc(F)cc1 (stereo unspecified)	-	-	-	-	0	-
CCn1ccnc1CNC(=O)c1ccc2oc(CCCc3ccccc3)nc2c1	-51	0	0	0	0	0
NC(COCc1ccccc1)c1csc(Nc2cc(Oc3ccccc3)ncn2)n1 (stereo unspecified)	0	?	0	?	?	0
O=C(NCC(=O)N(c1cccnc1)C(C(=O)NC1CCCC1)c1ccccc1)c1ccco1 (stereo unspecified)	0	0	0	0	0	52
CC1(C(=O)Nc2cnc3ccccc3c2)CCN1C(=O)c1ccccc1CCc1ccccc1 (stereo unspecified)	0	20µM	0	?	0	0
COC(=O)C1CCCCN1Cc1ccc2c(c1)CN(Cc1cn[nH]c1-c1ccc(F)cc1)CCO2 (stereo unspecified)	-	-	-	-	0	-
Cc1ccc(NC(C)c2cc(Cl)ccc2O)cc1 (stereo unspecified)	0	0	11µM	0	0	0
Cc1ccc(S(=O)(=O)N2C[C@H]3N(C(=O)OC(C)C)N(C(=O)OC(C)C)C[C@H](OC(=O)NCc4ccccc4)[C@@]3(O)C2)cc1	0	0	0	?	?	0
O=C1CC(c2ccccc2)CC(O)=C1C=NCc1ccco1 (stereo unspecified)	-57	0	0	0	0	0
CCC(c1nnnn1-c1ccc2c(c1)OCCO2)N1CCN(c2ccc(OC)cc2)CC1 (stereo unspecified)	0	0	-	-	0	0
CC1CCc2c(sc3nc(C4CC4)nc(N4CCN(C(=O)c5ccco5)CC4)c23)C1 (stereo unspecified)	0	?	10µM	?	?	0
CCOc1cc(/C=C2\CN(CC)C/C(=C\c3ccc(O)c(OCC)c3)C2=O)ccc1O	?	?	8.91µM	5.62µM	?	0
CCN(c1ccc(OC)cc1)S(=O)(=O)c1ccc2[nH]c3c(c2c1)CCCCC3	-	?	0	?	?	0
Oc1ccc(-c2ccc(-c3cc(Nc4cccc(CNC5CC5)c4)n[nH]3)cc2)c(O)c1	-	2.4µM	-	-	-	-
COc1ccc(N/C(=N\c2nc(C)cc(C)n2)NC(=O)C(C)C)cc1OC	-65	0	0	?	0	0
COc1ccc(CN2CCN(C(=O)c3ccco3)CC2)c(OC)c1OC	0	0	0	0	0	43
SMILES	DRD3 antagonist	ATXN2 expr inh	HepG2 viability	TGFb SMAD3 inh	ATXN viability	DRD3 agonist
COc1cccc(S(=O)(=O)NCc2ccc(C(=O)Nc3cccc(Cl)c3)cc2)c1	0	16µM	0	0	?	0
CC1CN(CCCCOc2cccc(Oc3ccccc3)c2)CC(C)O1 (stereo unspecified)	?	0	0	0	0	0
COc1ccccc1NS(=O)(=O)c1ccc(-c2cc(C)no2)s1	0	-	0	0	0	51
c1ccc(-c2ccccc2OCCOCCN2CCNCC2)cc1	0	0[11.3 µM]	0	0	?	0
Cc1ccc(CNC(=O)c2nc(S(=O)(=O)Cc3ccc(C)cc3)ncc2Cl)cc1	-	0	0	?	0	0
Cc1sc(NC(=O)CCl)c(C(=O)c2ccccc2)c1C	-66.3	?	12.6µM	?	?	0
CC1=CC(C)(C)Nc2ccc(C)cc21	0	0	0	0	0	0
OCCN1CCN(CC(O)COc2ccc(-c3ccccc3)cc2)CC1 (stereo unspecified)	-62.1	0	0	0	0	0
Clc1cc(Cl)c(OCC#CI)cc1Cl	-	-	-	-	-	0
COC(=O)[C@@H]1CCCN1C(=O)c1c(OC)cc(=O)n2c1CCN(Cc1ccc(C)o1)CC2	-	-	-	-	0	-
O=C(c1ccc(F)cc1)N1CCN(Cc2ccccc2)CC1	?	0	0	0	0	0
CC1CCN(C(=O)c2ncn(C)c2C(=O)N2CCC(C)CC2)CC1	-51.1	0	0	0	0	0
O=C1c2ccccc2-c2onc3ccc(N4CCCC4)c1c23	?	?	0	?	24µM	0
COc1ccc(C2(C(=O)NCC3Cc4cccc(-c5nc(C)cnc5C)c4O3)CCCC2)cc1 (stereo unspecified)	-	-	-	-	0	-
COc1cccc(Nc2nc(C(N)C(C)C)cs2)n1 (stereo unspecified)	0	0	0	0	0	0
CCOC(CN1CCN(CC(C)C(=O)c2ccccc2)CC1)c1ccccc1 (stereo unspecified)	-	0	-	-	0	0
CCOc1cccc2sc(N(CCN(C)C)C(=O)c3cc4ccccc4cc3OC)nc12	-70.6	20µM	0	?	?	0
CN1CC=C2C(C#N)=C(N)C(C#N)(C#N)[C@H](c3ccoc3)[C@H]2C1	0	0	0	0	0	0
CCOC(=O)C1=C(C)c2ccccc2N(C(=O)OC)C1(C)C(=O)OCC (stereo unspecified)	0	?	0	13µM	-	0
CN(CCc1ccccn1)Cc1ccc(Cl)cc1Cl	-70	0	0	0	0	0
